Hits are enriched below; roughly 4.7% of the tested compounds scored in any of these assays.
eIF4H FP inh = inhibitors of RNA binding by human eIF4H; actives 0.94% (n = 290,000); eIF4H fluorescence polarization binding assay; inhibition, % at 35 µM;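 also: calls also rest on retests at 20 µM and on dose response follow-up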
PABP polyA inh = blocks human PABP binding to poly(A) RNA; actives 1% (n = 290,000); AID 2014; inhibition, % at 35 µM; fluorescence polarization;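 also: calls also rest on retests at 20 µM and on dose response follow-up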
Efflux pump inh = inhibitors of Candida antifungal efflux pumps expressed in yeast | S. cerevisiae Candida pump triplex, Nile Red efflux | inhibition, % at 10 µM | actives 0.44% (n = 330,000);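 active = plate passing quality check with inhibition over a set limit, or well fluorescence over plate mean plus 4 SD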;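 also: Nile Red retained in pooled yeast measured as flow cytometry median fluorescence; 0% = buffer negative control and 100% = Enniatin B positive control; higher means more Nile Red kept so more efflux inhibition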
UBC9 SUMO inh = SUMOylation inhibition | actives 0.36% (n = 290,000) | HTRF SUMOylation assay, SAE1/SAE2 + UBC9, in vitro | inhibition, % at 35 µM; in the data active = inhibition above about 50%, passing the limit was not always enough
Target sequence (P63279 whole entry, looked up): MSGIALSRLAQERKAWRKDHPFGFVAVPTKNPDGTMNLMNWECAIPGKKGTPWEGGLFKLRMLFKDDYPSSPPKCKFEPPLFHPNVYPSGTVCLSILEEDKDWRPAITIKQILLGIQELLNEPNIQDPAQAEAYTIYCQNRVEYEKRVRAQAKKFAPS
ALR H2O2 inh = blocks human ALR sulfhydryl oxidase activity; purified ALR, DTT oxidation, H2O2 HRP-luminol luminescence; inhibition, % (no concentration beside the values); actives 3.8% (n = 290,000); P55789; AID 485317;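 active = mean replicate inhibition above about 79%, with every replicate also reaching it, limit read from the data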
Target sequence (P55789 whole entry, looked up): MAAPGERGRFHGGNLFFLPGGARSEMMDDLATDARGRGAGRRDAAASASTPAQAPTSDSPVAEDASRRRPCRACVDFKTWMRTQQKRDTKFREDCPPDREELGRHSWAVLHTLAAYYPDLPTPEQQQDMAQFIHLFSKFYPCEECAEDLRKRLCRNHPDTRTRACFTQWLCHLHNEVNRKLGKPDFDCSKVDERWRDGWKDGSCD
PABP1 MLLE inh = blocks PAM2 peptide binding to the PABP1 MLLE domain. inhibition, % at 20 µM. GST-MLLE / FITC-PAM2 fluorescence polarization. P11940. actives 0.36% (n = 360,000); in the data active = inhibition above about 35%, passing the limit was not always enough;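 also: plate controls were DMSO wells with GST-MLLE for no effect and wells lacking GST-MLLE protein for full effect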
Active calls of the source: *; x = no result given. Unless noted, no rule for the calls is given here.

SMILES | eIF4H FP inh | PABP polyA inh | Efflux pump inh | UBC9 SUMO inh | ALR H2O2 inh | PABP1 MLLE inh
Cc1nc2n[nH]c(N)c2nc1C | x | x | x | x | x | -8.9
CC1=CC(=O)C(Sc2ccc(C)cc2)=CC1=O | x | x | x | x | x | 35.3*
O=C(N/N=C/c1cc2c(cc1[N+](=O)[O-])OCO2)c1cccnc1 | 84.9* | 29.5* | 0.4 | 41.6 | -5.6 | 0.4
COc1ccc(-n2c(=O)[nH]c3cc(C(=O)NCCc4ccccc4)ccc3c2=O)cc1OC | -10.6 | 5.7 | 0.0 | 19.5 | -16.5 | -4.1
COc1ccc(NC2CCCN(C(=O)c3csc(C(C)C)n3)C2)cc1OC (configuration not stated) | 5.4 | 12.9 | 0.2 | 3.0 | 98.8* | 20.1
CCCCn1c(N)c(N(CC(C)C)C(=O)CCN2C(=O)C3CC=CCC3C2=O)c(=O)[nH]c1=O (configuration not stated) | x | x | x | x | x | -21.7
Oc1ccc(/C=N/Nc2ncnc3c2ncn3Cc2ccccc2)cc1O | 1.0 | -0.2 | 0.2 | -28.0 | 96.0* | -1.6
Cc1ccccc1C(=O)Nc1ccc(N2CCCC2)cc1 | -3.7 | -5.3 | 0.1 | 5.0 | 92.3* | -1.8
O=C(CSc1nnc(-c2cccnc2)o1)Nc1ccc(Cl)cc1 | -3.5 | -4.5 | -0.2 | -0.8 | -22.7 | 1.8
CCN(CC)c1ccc(NC(=O)CNCc2ccccc2Cl)c(C)c1 | 2.0 | 2.5 | -0.1 | 17.6 | 98.9* | -7.4
CC1(C)OC(=O)C(=NNc2ccc(O)cc2)C(=O)O1 | -10.8 | -1.1 | 0.0 | 24.6 | 99.3* | 0.1
CCN1CCN(C(=O)CSCc2nc(-c3ccc(OC)c(OC)c3)oc2C)CC1 | -2.9 | 2.9 | -0.1 | -3.9 | 98.5* | -5.9
CN1CCN(C(=O)c2c(O)c3cccc4c3n(c2=O)CC4)CC1 | 9.4 | 14.0 | -0.1 | 19.0 | -0.3 | 9.1
O=C(CCN1C(=O)/C(=C/c2ccccc2Cl)SC1=S)NN1CCOCC1 | -13.2 | -2.7 | 0.2 | 7.5 | 0.6 | 24.5
CCOC(=O)CSc1nc2c(sc(=S)n2-c2ccccc2OC)c(=O)n1Cc1ccco1 | 3.7 | -9.3 | 0.0 | 5.1 | -9.2 | 38.2*
CCOc1ccccc1-n1c(SCC(=O)Nc2ccccc2C(=O)O)nc2ccccc2c1=O | 2.5 | 7.8 | 0.1 | 10.0 | 0.1 | -11.2
O=C(CCl)N=c1sccn1Cc1ccc(Cl)cc1Cl | 7.4 | -20.7 | 0.2 | 4.8 | 94.8* | 5.8
CC(=O)Nc1cccc(OCC(O)Cn2cnc3ccccc32)c1 (configuration not stated) | -4.2 | -2.5 | -0.1 | 6.3 | 99.6* | -0.7
COc1cc(/C=N/Nc2cc(C)nc(N)n2)ccc1O | 1.1 | 15.7 | 0.0 | -5.0 | 97.7* | 3.1
COc1ccc(N2CCN(C(CNC(=O)c3ccc4c(c3)OCO4)c3cccnc3)CC2)cc1 (configuration not stated) | -2.6 | -1.7 | -0.1 | -0.4 | 96.7* | 7.5
COc1cccc(/C=N/NC(=O)C(=O)N/N=C/c2cccc(OC)c2O)c1O | 20.5 | -12.7 | x | 70.6* | x | -0.3
O=C(CNC(=O)c1ccccc1)NCC(=O)OCC(=O)c1ccc([N+](=O)[O-])cc1 | -1.7 | -1.5 | -0.1 | -7.6 | 97.1* | 11.8
CN(CC(=O)Nc1ccccc1C(F)(F)F)C(=O)c1ccccc1Sc1ccccc1C#N | x | x | 0.0 | x | -0.9 | 14.6
O=C(CCNC(=O)c1ccccc1)Nc1ccc(Cl)c(S(=O)(=O)N2CCCCC2)c1 | x | x | 0.2 | x | -0.6 | 16.0
C=CCn1c(-c2ccccc2)nc(=S)c2c1CCCC2 | -9.0 | 0.6 | 0.0 | 8.6 | -1.6 | 23.2
SMILES | eIF4H FP inh | PABP polyA inh | Efflux pump inh | UBC9 SUMO inh | ALR H2O2 inh | PABP1 MLLE inh
CC(C)c1ccc(NC2CCCN(C(=O)CCN3Cc4ccccc4C3=O)C2)cc1 (configuration not stated) | x | x | 0.0 | x | 98.5* | -3.4
NS(=O)(=O)c1ccc(S(=O)(=O)NCCc2ccccc2)cc1 | -8.9 | -2.8 | -0.2 | 15.6 | -11.3 | 21.9
Cc1ccc(C)c(NC(=S)Nc2cccc3cnccc23)c1 | 47.5 | 1.4 | -0.1 | 99.4 | -36.7 | 19.9
O=C(O)CSCC(=O)N(Cc1ccccc1)c1nc(-c2ccccc2)c(-c2ccccc2)s1 | 74.1* | 10.9 | 0.3 | 25.4 | 18.2 | -1.2
C(=C\c1ccccc1)/CN1CCN(C(c2cccc3ccccc23)c2nnnn2-c2ccc3c(c2)OCCO3)CC1 (configuration not stated) | x | x | x | x | x | -6.5
COc1ccc(NC2CCCN(C(=O)CCCn3cncn3)C2)cc1OC (configuration not stated) | 7.3 | 8.2 | 0.0 | 19.5 | 93.9* | 15.5
Cc1ccc([C@@H]2CC(=O)[C@@H]3CN(S(=O)(=O)c4ccc(C)cc4)[C@H](c4ccc(Cl)cc4)C[C@@H]3N2S(=O)(=O)c2ccc(C)cc2)cc1 | x | x | x | x | x | 1.5
COc1ccc(CC(=O)OCn2nnc3ccccc3c2=O)cc1OC | 92.0* | 88.3* | 0.1 | 14.5 | -21.6 | 9.7
CCOc1ccc(NC(=O)c2ccc(N3CC4CC(C3)c3cccc(=O)n3C4)c(NC(=O)c3cccnc3)c2)cc1 (configuration not stated) | -13.7 | -8.9 | 0.0 | 12.3 | -1.7 | -9.9
CC1(C)CCC/C(=C\c2ccccc2)C1=O | x | x | 0.0 | x | -8.3 | 1.2
Cc1ccc(NC(=O)CSc2nc(NS(=O)(=O)c3ccccc3)cc(=O)[nH]2)cc1 | 57.9 | -5.8 | -0.1 | 45.1 | 98.1* | 14.2
COc1ccc(NC(=O)COc2ccc3c(C)cc(=O)oc3c2)cc1S(=O)(=O)N1CCCCC1 | x | x | 0.0 | x | x | -64.7
O=C(C(Cl)Cl)N1CCN(Cc2ccc3c(c2)OCO3)CC1 | 5.5 | 6.5 | 0.0 | 5.3 | -3.4 | 3.6
O=C(CC(O)c1ccccc1)Nc1ccccn1 (configuration not stated) | x | x | x | x | x | 9.9
COc1ccc(/C=N/NC(=O)CSCC(=O)Nc2ccccc2)cc1 | 2.1 | 7.6 | -0.1 | 24.1 | -5.3 | -1.1
COc1ccc(-n2nc(C(=O)NCc3ccco3)c3c4ccccc4n(C)c3c2=O)cc1 | 2.8* | 88.9* | 0.0 | 1.8 | 1.9 | 8.3
CCOc1cc2[nH]c(=S)n(CC3CCCO3)c(=O)c2cc1OCC (configuration not stated) | 0.7 | -4.9 | -0.1 | 15.7 | 95.2* | -41.5
COc1ccc(NC(=O)CSc2nc(O)cc(=O)n2-c2ccccc2OC)cc1 | 2.9 | 8.4 | -0.1 | 27.1 | 98.1* | 10.4
CC1CC(C)CN(C(=O)c2ccc3ncsc3c2)C1 (configuration not stated) | x | x | -0.1 | x | 78.9* | 0.6
Cc1ccc(-c2nc(CS(=O)CC(=O)NCc3ccccn3)c(C)o2)cc1 (configuration not stated) | 0.9 | 1.9 | -0.1 | 17.0 | 99.6* | 12.9
COc1cc(C2c3cc4c(cc3CC3COC(=O)N32)OCO4)cc(OC)c1OC (configuration not stated) | x | x | x | x | x | 18.4
CN(C)c1ccc(C2OC(=O)C3(CCCC3)C(=O)C2(C)C)cc1 (configuration not stated) | -5.1 | 4.3 | 0.1 | 21.4 | 93.8* | 5.1
COc1ccccc1Nc1cc(C)nc2c(C)cccc12 | x | x | x | x | x | -14.9
O=C(Cn1[nH]c(=O)c2ccccc2c1=O)OCC(=O)c1ccccc1Cl | x | x | 0.1 | x | -6.8 | -14.9
O=C(NCc1ccncc1)C(=O)NCC(c1ccco1)N1CCN(c2ccccc2)CC1 (configuration not stated) | -3.5 | -7.6 | 0.1 | -1.3 | 99.2* | -4.4
